# In PubChem BioAssay AID463173 (ICCB-Longwood Screening Facility, Harvard Medical School, 2010):
# Hit rate of the full screen: of about 52,000 compounds, about 4,300 (8.3%) were called active. This is one part of a sample in which actives are shown more often than they occur. A number with no mark means an inactive call. Rule as the data show it: active = survival mostly below about 52% (no sharp cut-off); inactive = mostly above about 56%.
# Tested on: DeltatarO mutant
# Assay: S. aureus survival, RN4220 and DeltatarO strains – OD600, teichoic acid synthesis inhibitors, primary screen (AID 463173)
# Conditions: S. aureus RN4220 wild type/DeltatarO growth, OD600, 18 h, hits give low values, screened at 18.75 µg/mL (by protocol)
row,Compound,survival
1,O=C(NC1CCCC1)C1CCCN(S(=O)(=O)c2ccc(-n3cnnn3)cc2)C1 (stereo not drawn),72%
2,Cc1ccc(NC(=O)CN2C(=O)c3ccccc3Sc3ccc(C(=O)N4CCOCC4)cc32)c(Cl)c1,-5% (active)
3,N#Cc1cc2c(=O)n3ccccc3nc2n(-c2nnc(SCc3ccccc3F)s2)c1=O,81%
4,O=C(Cc1cccs1)Nc1c(C(=O)Nc2ccc(F)cc2)oc2ccccc12,94%
5,CCOc1ccc(N(CC)C(=O)c2cc3c(s2)-c2ccccc2OC3)cc1,76%
6,O=C(c1ccco1)c1cn(CCOc2ccc(Cl)cc2)c2ccccc12,78%
7,Cc1ccc(-n2nc(CO)c(C(=O)NCCc3ccccc3)n2)cc1C,111%
8,Nc1c(C(=O)Nc2ccccc2Cl)c2ccccn2c1C(=O)c1ccc(Cl)cc1,80%
9,CCOc1ccc(NC(=O)N(Cc2cn(CC)c3ccccc23)C2CCCCCC2)cc1,-12% (active)
10,Cc1cc(C)cc(OCC(=O)Nc2cccc(-c3nc4ccccc4[nH]3)c2)c1,31% (active)
11,CCOc1ccccc1NC(=O)c1ccc(F)c(S(=O)(=O)N2CCN(c3ccc(F)cc3)CC2)c1,76%
12,CCCN(C(=O)c1cc2c(=O)n(CC)c3ccccc3c2s1)c1ccccc1F,64%
13,CC(C)c1ccc(Nc2cc(C(=O)NCCc3ccccc3)c3ccccc3n2)cc1,81%
14,COc1ccc(C(=O)c2cnc3ccc(C)cc3c2S(=O)(=O)c2ccccc2)cc1,69%
15,CC(=O)N1CCc2c(sc(NC(=O)CSc3ccc(C)cc3)c2-c2nc3ccccc3s2)C1,92%
16,Cc1ccc(Nc2c(-c3ccc(N4CCOCC4)cc3)nc3ncccn23)cc1,139%
17,CCOC(=O)COc1ccc([N+](=O)[O-])cc1-c1ccnc2cc(-c3ccc(C)cc3)nn12,76%
18,COC(=O)C(C)n1cnc2sc3c(c2c1=O)CCCC3 (stereo not drawn),92%
19,CCCCN(CC)CCCNC(=O)c1cn(CC(C)C)c(=O)c2c1c1ccccc1n2C,115%
20,COc1cc2nc(NCCc3cccc(C)c3)n3nc(-c4ccccc4)nc3c2cc1OC,59%
21,COCCN(C(=O)C1CC1)c1nnc(-c2cccc(C)c2)s1,98%
22,COc1ccc(CNC(=O)c2cc(-c3ccc(OC)cc3)nc3n[nH]c(-c4cccc([N+](=O)[O-])c4)c23)cc1,68%
23,CC1(c2ccccc2)CC(C)(C)N(C(=O)c2cccc(Cl)c2)c2ccccc21 (stereo not drawn),8% (active)
24,COc1cccc(CNC(=O)CCCn2c(=O)c3cccn3c3ccc(F)cc32)c1OC,43% (active)

row,Compound,survival
1,COc1ccccc1CN(Cc1ccco1)c1cnc(S(C)(=O)=O)nc1C(=O)Nc1cc(C)ccc1C,58%
2,Cc1cccc(NC(=O)c2oc3ccccc3c2NC(=O)c2cc(=O)c3cc(Cl)ccc3o2)c1,43% (active)
3,CCCCOC(=O)c1ccc(Nc2nnc(-n3nc(C)cc3C)c3ccccc23)cc1,98%
4,COc1ccc(C(=O)Nc2ccccc2)cc1S(=O)(=O)Nc1ccc(Br)cc1,78%
5,CCCN1C(=O)c2oc3cc(C)cc(C)c3c(=O)c2C1c1ccc(F)cc1 (stereo not drawn),49% (active)
6,O=C(Nc1ccc(Cl)c(C(F)(F)F)c1)C(Cc1ccccc1)NS(=O)(=O)c1ccc(Br)s1 (stereo not drawn),82%
7,COc1ccc(OCC(=O)NCc2ccc3c(c2)CCN3C(=O)c2cccc(C)c2)cc1,82%
8,COc1ccc2cc(C#N)c(N3CCCN(C(=O)/C=C/C(=O)O)CC3)nc2c1,105%
9,COc1ccc(Nc2c(-c3ccc(C)o3)nc3ccc(Cl)cn23)cc1,65%
10,COC(=O)CSc1nc2sc3c(c2c(=O)n1Cc1ccccc1)CCC(C(C)(C)C)C3 (stereo not drawn),66%
11,CCCc1nn2c(=O)cc(COC(=O)c3ccccc3NC(=O)c3ccc(OCC)cc3)nc2s1,49%
12,O=C(Nc1nnc(S(=O)(=O)N2CCOCC2)s1)c1ccccc1Cl,79%
13,O=C(CSC1=NCCN1)C1COc2ccccc2O1 (stereo not drawn),88%
14,COc1ccccc1N1CCN(C(=O)c2cnc(N3CCOCC3)c3ccccc23)CC1,78%
15,CCN(CC)S(=O)(=O)c1ccc2nc(NC(=O)c3ccccc3OC)sc2c1,89%
16,O=C(Nc1nc2c(F)cc(F)cc2s1)c1ccc(S(=O)(=O)N2CCc3ccccc32)cc1,115%
17,O=C(CCCc1nc(-c2ccc(Cl)cc2)no1)NCc1ccco1,54%
18,O=C(NCCO)C(=O)Nc1c2c(nn1-c1ccc(F)cc1)CSC2,82%
19,Cc1ccc(-n2ncc(C(=O)NCCN3CCN(C)CC3)c2C2CCN(C(=O)OC(C)(C)C)CC2)c(C)c1,92%
20,O=C(Nc1ccccc1F)c1nc(SCc2ccccc2F)ncc1Cl,73%
21,Cc1cccc(NC(=O)N2CCN3CCCCC3C2)c1C (stereo not drawn),77%
22,C=CCC1N(c2ccccc2)C(=O)C2C(C(=O)O)C3C=CC21O3 (stereo not drawn),103%
23,COc1ccc(CCNC(=O)c2csc3c2CCCCC3)c(OC)c1,66%
24,Cc1nn(-c2nc(-c3ccccc3)cc(C(F)(F)F)n2)c(C)c1Cl,5% (active)

row,Compound,survival
1,CCCn1ccc2c(OCC(=O)Nc3ccc(C(F)(F)F)cc3)cccc2c1=O,75%
2,Cc1ccc(NC(=O)c2c(C)cc(C)nc2SCC(=O)Nc2ccc(Br)cc2)cc1,40% (active)
3,CCCCC(CC)CNC(=O)CCCc1nnc2n(CCC)c(=O)c3sccc3n12 (stereo not drawn),75%
4,COCCCn1c(SCC(=O)Nc2ccccc2OC)nc2c(sc3ccccc32)c1=O,77%
5,COc1ccc(NC(=O)CN(C)S(=O)(=O)c2cnc[nH]2)cc1Cl,98%
6,CC1=C(c2ccc(Cl)cc2)S(=O)(=O)N=C1N1CCN(c2cccc(C)c2)C(C)C1 (stereo not drawn),89%
7,Cc1cc(N2CCN(c3cccc(C(F)(F)F)c3)CC2)n2nc(-c3ccccc3C)nc2n1,2% (active)
8,COc1ccc(CNC(=O)c2oc3c(c2C)-c2nn(Cc4ccccc4Cl)cc2CC3)cc1,89%
9,Cc1ccccc1-c1nc2cc(NC(=O)Cc3ccc(Cl)cc3)ccc2o1,66%
10,CN(CC(=O)Nc1ccc(F)cc1F)S(=O)(=O)c1cccc2nsnc12,92%
11,Cc1ccc(OCCSc2nc3ccccc3n2CC(=O)N2CCOCC2)cc1,96%
12,COc1ccc(-n2nc(C(=O)NCc3ccc(F)cc3)c3c4ccccc4n(C)c3c2=O)cc1,88%
13,COc1ccc(-c2cc(C(F)F)n3ncc(C(=O)Nc4cc(C)on4)c3n2)cc1,85%
14,Clc1ccc2nc(Nc3ccccc3Cl)nc(-c3ccccc3)c2c1,75%
15,CC(=O)c1ccc(NC(=O)c2nc3ccccc3n(C)c2=O)cc1,80%
16,CCOc1ccccc1CNC(=O)c1ccc2nc(CCc3ccccc3)oc2c1,83%
17,O=C1c2[nH]nc(-c3ccccc3)c2C(c2ccccc2)N1c1cccc(C(F)(F)F)c1 (stereo not drawn),20% (active)
18,O=C(NCc1ccc(Cl)cc1)c1cnc2sc(N3CCOCC3)nn2c1=O,52% (active)
19,CCOc1ccc(OCC)c(Nc2cc(C)nc3nc(-c4ccco4)nn23)c1,17% (active)
20,CCn1cc(C(=O)N(C)Cc2ccccc2)c(=O)c2cc(S(=O)(=O)N3CCc4ccccc4C3)ccc21,65%
21,O=c1[nH]c(Nc2nc3ccccc3o2)nc2ccccc12,95%
22,CCOc1ccc(C(=O)NCC(c2ccco2)S(=O)(=O)c2ccc(C)cc2)cc1 (stereo not drawn),88%
23,Cc1ccc(-c2ccc(CCC(=O)O)n2-c2ccc(C)c(Cl)c2)cc1,42%
24,CCCC(CCC)C(=O)Nc1nnc2n1CCS2,82%

row,Compound,survival
1,CCSc1nnc2n(-c3cccc(C)c3)c(=O)c3c4c(sc3n12)CCCC4,71%
2,Nc1nnc(CCc2ccccc2)s1,80%
3,COc1cccc(CNC(=O)CN2C(=O)COc3ccc(S(=O)(=O)Nc4ccccc4)cc32)c1,77%
4,Cc1cc(=O)n(CC(=O)Nc2ccc(Cl)c(Cl)c2)c(-n2nc(C)cc2C)n1,117%
5,CCc1ccc(-c2nc(CN3CCCC(C(=O)N4CCN(c5cc(Cl)ccc5C)CC4)C3)c(C)o2)cc1 (stereo not drawn),70%
6,O=C(CCCN1C(=O)c2cccnc2Oc2ccc(Cl)cc21)NCc1ccc(F)cc1,90%
7,COC(=O)c1ccc(OC)c(CN2CCCN(Cc3ccc(C)cc3)S2(=O)=O)c1,20% (active)
8,Cc1ccc(Cn2c3ccccc3c3cnn(CC(=O)N4CCCCCC4)c(=O)c32)cc1,19% (active)
9,O=S(=O)(c1ccc(-c2csc(=Nc3ccc(OC(F)(F)Cl)cc3)n2CCCO)cc1)N1CCCC1,159%
10,COc1ccc(CNC(=O)C2CCN(S(=O)(=O)c3ccc(F)cc3)CC2)cc1,71%
11,CCc1cccc(NC(=O)c2ccc3c(=O)n4nc(Nc5ccccc5OC)sc4nc3c2)c1,74%
12,Cc1ccc(C)c(NC(=O)Cn2c(=O)n(Cc3ccco3)c(=O)c3ccc(C(=O)NC4CCCC4)cc32)c1,95%
13,COc1ccc(-n2c(C)nc3c(cnn3-c3ccc(F)cc3)c2=O)cc1,73%
14,Cc1cccc(N(C)C(=O)Cn2cnc3nc4c(cc3c2=O)CCCC4)c1,17% (active)
15,COc1ccc(OC)c(NC(=O)CCNS(=O)(=O)c2cccc3nsnc23)c1,49%
16,COc1ccccc1N1CCN(C(CNC(=O)C(=O)NCCCN(C)C)c2cccnc2)CC1 (stereo not drawn),61% (active)
17,COc1ccccc1NC(=O)c1cc(S(=O)(=O)N(C)C2CCCCC2)ccc1F,85%
18,CCOc1ccc(C(=O)Nc2ccc(-c3nc4cc(CC)ccc4o3)cc2)cc1,61%
19,CCCCCCC1CC=C(C(=O)O)CC1 (stereo not drawn),76%
20,COc1cccc(NC(=O)Cn2c(=O)n(-c3ccc(C)cc3)c(=O)c3ccc(C(=O)NCc4ccco4)cc32)c1,80%
21,COc1ccc(-c2csc3nc(-c4ccccc4)oc(=O)c23)cc1OC,115%
